Records with an inconclusive call do not appear. A structure can be active in one record and inactive in another. Activity calls are given as the source filed them. The call rests on the fitted dose curve.
How the values were obtained:
[1] = Primary qHTS to identify inhibitors of SARS-CoV-2 cell entry (AID 1645846); details: SARS-CoV-2 pseudovirus cell entry assay, luminescence; activity change, negative = inhibition: at 57.1 µM (top of the series) unless noted; series mostly up to 57.1 µM; further: nearly all actives have a fitted effect of over 45% in size; further: potency means the concentration at half of the fitted maximal effect
How it was run: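 HEK293-ACE2 (Expi293F, stable hACE2), 1500 cells/well, o/n 37C; cpd 23 nL pin, 1 h; MLV-PP w/ SARS-CoV-2-S (Wuhan-Hu-1, Δ19 C-term); 48 h 37C; Bright-Glo luminescence; normalized vs S-PP and bald PP.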

[2] = Cytotoxicity counterscreen for inhibitors of SARS-CoV-2 cell entry (AID 1645845); details: cell viability (SARS-CoV-2 entry assay cells); series mostly up to 57.1 µM; further: nearly all actives have a fitted effect of over 50% in size
How it was run: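 ATP-content luminescence (ATPLite 1step, 15 min RT) read after 48 h compound exposure of Expi293F cells stably expressing human ACE2; normalized to cells-only wells and media-only wells.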

[3] = VSVG counterscreen qHTS to identify inhibitors of SARS-CoV-2 cell entry (AID 1645847); details: VSV-G pseudotyped particle entry, luciferase; series mostly up to 57.2 µM; further: nearly all actives have a fitted effect of over 65% in size; further: potency means the concentration at half of the fitted maximal effect; on activity change, negative = inhibition: on the % scale 0 is the no-effect control and ±100 the full control effect
How it was run: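 Expi293F/hACE2 cells, overnight plating; cpd 1 h, 37C/5% CO2; + VSV-G PP (MLV pseudotyping), 48 h; supernatant removed, Bright-Glo luciferase read. Norm: VSV-G PP and bald PP wells.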

CC(C(=O)O)c1ccc2c(c1)Cc1cccnc1O2 (stereo unspecified)
activity change, negative = inhibition [1]: -13.6%

CN(C)CCOC(c1ccccc1)c1ccc(Br)cc1 (stereo unspecified)
Potency [2]: inactive
activity change, negative = inhibition [1]: -67.2%
Potency [3]: 2.71 µM (active)

COC(=O)Nc1nc2ccc(S(=O)c3ccccc3)cc2[nH]1 (stereo unspecified)
Potency [2]: inactive
Potency [3]: 24.1 µM (active)

CC[C@H]1CN2CCc3cc(OC)c(OC)cc3[C@@H]2C[C@@H]1C[C@H]1NCCc2cc(OC)c(OC)cc21
Potency [1]: 1.26 µM (active)

CCCCc1ccc2nc(NC(=O)OC)[nH]c2c1
activity change, negative = inhibition [1]: -63.3%

CCCCCCCCCCCCCCCCC(C(=O)O)C(O)(CC(=O)O)C(=O)O (stereo unspecified)
Potency [2]: inactive
Potency [3]: inactive

CCOC(=O)[C@H](CCc1ccccc1)N[C@H]1CS[C@H](c2cccs2)CN(CC(=O)O)C1=O
Potency [2]: inactive
Potency [1]: inactive
activity change, negative = inhibition [1]: -4.69%

CCc1oc2ccccc2c1C(=O)c1cc(Br)c(O)c(Br)c1
activity change, negative = inhibition [1]: -14%

CC(=O)c1ccc2c(c1)N(CCCN1CCC(CCO)CC1)c1ccccc1S2
Potency [2]: inactive
Potency [3]: 7.08 µM (active)

CC/C(=C(/CC)c1ccc(O)cc1)c1ccc(O)cc1
Potency [1]: 17.8 µM (active)

CCOC(=O)C(C)(C)Oc1ccc(Cl)cc1
Potency [2]: inactive
Potency [1]: inactive
activity change, negative = inhibition [1]: -63%
Potency [3]: 12.1 µM (active)

O=C1NC2CCCCN2C12CCN(CCCN1c3ccccc3CCc3ccc(Cl)cc31)CC2 (stereo unspecified)
Potency [2]: inactive
Potency [3]: 21.5 µM (active)

Nc1c(CC(=O)O)cccc1C(=O)c1ccc(Br)cc1
Potency [1]: inactive

NC1(c2ccc(-c3nc4ccn5c(=O)[nH]nc5c4cc3-c3ccccc3)cc2)CCC1
Potency [1]: 8.91 µM (active)

COC(=O)[C@H]1[C@H]2C[C@@H]3c4[nH]c5cc(OC)ccc5c4CCN3C[C@H]2C[C@@H](OC(=O)/C=C/c2ccc(O)c(OC)c2)[C@@H]1OC
Potency [2]: inactive
Potency [1]: 12.6 µM (active)
Potency [3]: 19.2 µM (active)

O=C(NOCC1CC1)c1ccc(F)c(F)c1Nc1ccc(I)cc1Cl
Potency [1]: 31.6 µM (active)

CCN(CC)CCOc1ccc(/C(=C(\Cl)c2ccccc2)c2ccccc2)cc1
Potency [2]: inactive
activity change, negative = inhibition [1]: 4.38%
Potency [3]: 8.57 µM (active)

CCCSS/C(CCO)=C(\C)N(C=O)Cc1cnc(C)nc1N
Potency [2]: inactive
activity change, negative = inhibition [1]: -57.5%
Potency [3]: inactive

N/C(=N\N=C\c1ccc(Cl)cc1)N/N=C/c1ccc(Cl)cc1
activity change, negative = inhibition [1]: -80.5%

COCCOC(=O)C1=C(C)NC(C)=C(C(=O)OC/C=C/c2ccccc2)C1c1cccc([N+](=O)[O-])c1 (stereo unspecified)
Potency [2]: inactive
Potency [3]: 21.5 µM (active)

Cc1cc(C2CCCCC2)n(O)c(=O)c1
Potency [1]: 17.8 µM (active)

CCOC(=O)C1=C(C)NC(C)=C(C(=O)OCC)C1c1ccccc1/C=C/C(=O)OC(C)(C)C
Potency [2]: inactive
Potency [1]: 25.1 µM (active)
Potency [3]: 1.21 µM (active)

CCCCCCOC(=O)NC(=N)c1ccc(NCc2nc3cc(C(=O)N(CCC(=O)OCC)c4ccccn4)ccc3n2C)cc1
Potency [2]: inactive
Potency [1]: 22.4 µM (active)
activity change, negative = inhibition [1]: -62%
Potency [3]: 4.82 µM (active)

Cc1cc(C(C)(C)C)cc(C)c1CC1=NCCN1
Potency [2]: inactive
Potency [1]: inactive
activity change, negative = inhibition [1]: -16.7%

O=C(Nc1ccccc1)OCC(CN1CCCCC1)OC(=O)Nc1ccccc1 (stereo unspecified)
Potency [2]: inactive
Potency [3]: inactive

CC1=CC(=O)c2ccccc2C1=O
Potency [2]: inactive
Potency [3]: 6.81 µM (active)

CCOCC(O)COc1ccc(NC(=O)CC[S+](C)C)cc1 (stereo unspecified)
Potency [2]: inactive
Potency [1]: inactive
activity change, negative = inhibition [1]: -2.31%

CCN[C@H]1C[C@H](C)S(=O)(=O)c2sc(S(N)(=O)=O)cc21
Potency [2]: inactive
Potency [1]: inactive
activity change, negative = inhibition [1]: -17.9%

O=C(CCCN1CCN(c2ccc(F)cc2)CC1)NC1c2ccccc2CSc2ccccc21 (stereo unspecified)
Potency [2]: inactive
Potency [3]: 1.71 µM (active)
